9 compounds from PubChem BioAssay (NCI) can be followed below.

This is part of a sample that, as a whole, favours compounds with a hit. Of some 83,000 tested, about 20% had one in any assay.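 In brief: 96-well plates, 48 h treatment, single concentration, percent growth endpoint.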 A number with no mark means an inactive call. Activity calls are given as the source filed them. Rule for the calls: active = growth percent below 10; inactive = the rest.

Among the test systems are SR leukemia; RPMI-8226 leukemia; OVCAR-8 ovarian; OVCAR-5 ovarian; OVCAR-4 ovarian; SK-OV-3 ovarian; OVCAR-3 ovarian; HS 578T breast; NCI/ADR-RES ovarian; BT-549 breast; MDA-MB-435 melanoma; SW-620 colon; MCF7 breast; HCC-2998 colon; KM12 colon; IGROV1 ovarian; T-47D breast; HCT-116 colon.
Holding throughout (test): NCI-60 one-dose screen, 48 h (100 = growth as untreated, 0 = no growth, -100 = all killed)
Holding throughout (settings): 10 µM unless noted

Consider `COc1ccc(-c2nc3c(c(-c4ccc(Cl)cc4)nn3-c3ccccc3)c(-c3ccccc3)c2C#N)cc1`, for which the growth in the assay on SR leukemia is 114%; in the assay with RPMI-8226 leukemia it was 106%; with OVCAR-8 ovarian, 100%; with OVCAR-5 ovarian, 103%; in the assay on OVCAR-4 ovarian, 116%; in the assay on SK-OV-3 ovarian, 122%. The growth in the assay on OVCAR-3 ovarian is 111%; in the assay on HS 578T breast, 114%; with NCI/ADR-RES ovarian, 108%; in the assay with BT-549 breast, 106%; with MDA-MB-435 melanoma, 105%; in the assay on SW-620 colon, 104%. Moreover, the growth is 96% in the assay with MCF7 breast, 115% in the assay on HCC-2998 colon and 98.5% in the assay with KM12 colon.

With `N#Cc1c(-c2ccc(Cl)cc2)nc(NN=Cc2ccc[nH]2)nc1N1CCOCC1`, the growth with SR leukemia was 31.2%; in the assay with RPMI-8226 leukemia it was 6.36% (active); with OVCAR-8 ovarian, 85.1%; with OVCAR-5 ovarian, 99.6%; with OVCAR-4 ovarian, 72.6%; in the assay with IGROV1 ovarian, 67.9%. Moreover, the growth in the assay on OVCAR-3 ovarian was 45.6%; with HS 578T breast it was 95%; with NCI/ADR-RES ovarian, 84.5%; with T-47D breast, 64.9%; with BT-549 breast, 16.9%; in the assay on MDA-MB-435 melanoma, 94.7%. Moreover, the growth in the assay with SW-620 colon is 89.2%; in the assay on MCF7 breast, 70.7%; in the assay with HCT-116 colon, 90.1%; in the assay with HCC-2998 colon it was 94.1%; with KM12 colon, 36.5%.

As for `COc1cc(Cc2cc(-c3ccccc3)nn(Cc3ccccc3)c2=O)cc(OC)c1OC`, the growth with SR leukemia is 36%; with RPMI-8226 leukemia it was 24.8%; with OVCAR-8 ovarian, 31.9%; in the assay on OVCAR-5 ovarian, 69.7%; with OVCAR-4 ovarian it was 35.3%; in the assay with IGROV1 ovarian, 53.1%. Besides, the growth with OVCAR-3 ovarian is 46.9%; in the assay with HS 578T breast, 74.9%; in the assay on NCI/ADR-RES ovarian it was 30.5%; in the assay with T-47D breast it was 6.19% (active); in the assay on BT-549 breast, 53.8%; with MDA-MB-435 melanoma, 44.9%. Moreover, the growth was 50.1% in the assay on SW-620 colon; 24.5% in the assay on MCF7 breast; 23.3% in the assay on HCT-116 colon; 64.2% with HCC-2998 colon; 32.9% with KM12 colon.

`COc1ccc2c(c1)CC[C@@H]1[C@@H]2CC[C@]2(C)c3c(cc(C#N)c4c3sc3ccccc34)C[C@@H]12`: the growth was 89.3% in the assay with SR leukemia; 95.8% in the assay on RPMI-8226 leukemia; 101% with OVCAR-8 ovarian; 80.6% in the assay on OVCAR-5 ovarian; 107% in the assay with OVCAR-4 ovarian; 101% in the assay with IGROV1 ovarian. The growth with OVCAR-3 ovarian was 108%; with HS 578T breast, 94.6%; in the assay on NCI/ADR-RES ovarian, 101%; in the assay on T-47D breast, 102%; with BT-549 breast it was 114%; with MDA-MB-435 melanoma, 105%. Also, the growth in the assay on MCF7 breast is 106%; in the assay with HCT-116 colon, 108%; in the assay with HCC-2998 colon it was 92.7%; in the assay with KM12 colon, 109%.

Take `O=C(/C=C/c1ccco1)Nc1ncc(Cc2cc(Cl)ccc2Cl)s1`: the growth with SR leukemia was 12.1%; in the assay on RPMI-8226 leukemia it was 23%; in the assay with OVCAR-8 ovarian, 14.1%; with OVCAR-5 ovarian, 34%; with OVCAR-4 ovarian, 56.8%; in the assay with IGROV1 ovarian, 21.3%. In addition, the growth with OVCAR-3 ovarian is -44% (active); in the assay with HS 578T breast it was 8.67% (active); in the assay on NCI/ADR-RES ovarian, -0.63% (active); with T-47D breast it was 37.4%; with BT-549 breast, 17.1%; in the assay with MDA-MB-435 melanoma it was -47.3% (active). Besides, the growth in the assay with SW-620 colon is 20.6%; with MCF7 breast, 13.3%; in the assay with HCT-116 colon, 16.3%; in the assay with HCC-2998 colon it was 13.9%; in the assay on KM12 colon it was 10.4%.

As to `COC1/C=C/OC2(C)Oc3c(C)c(O)c4c(O)c(c(/C=N/N(c5ccccc5)c5ccccc5)c(O)c4c3C2=O)NC(=O)C(C)=C/C=C/C(C)C(O)C(C)C(O)C(C)C(OC(C)=O)C1C` (stereo not given), the growth was 30.9% with SR leukemia; 22.6% in the assay on RPMI-8226 leukemia; 63.3% with OVCAR-8 ovarian; 124% in the assay with OVCAR-5 ovarian; 69.5% in the assay with OVCAR-4 ovarian; 84.8% with SK-OV-3 ovarian. Also, the growth in the assay on OVCAR-3 ovarian is 59.1%; in the assay with HS 578T breast, 62.2%; in the assay with NCI/ADR-RES ovarian it was 91.9%; with T-47D breast, -3.9% (active); in the assay on BT-549 breast, 88.9%; in the assay on MDA-MB-435 melanoma, 67.9%. Moreover, the growth was 4.75% (active) with SW-620 colon, 32.8% in the assay on MCF7 breast, 38.7% with HCT-116 colon and 55.6% in the assay on KM12 colon.

Consider `CCCC(O)Cn1ncc(C(=O)OCC)c1NC(=O)NCc1cccc(C(F)(F)F)c1` (stereo not given), for which the growth is 76.1% with SR leukemia; 47.9% in the assay with RPMI-8226 leukemia; 102% in the assay with OVCAR-8 ovarian; 107% in the assay on OVCAR-5 ovarian; 104% in the assay on OVCAR-4 ovarian; 83.8% in the assay with IGROV1 ovarian. Besides, the growth in the assay on OVCAR-3 ovarian was 100%; in the assay with HS 578T breast, 107%; with NCI/ADR-RES ovarian, 86.4%; in the assay with T-47D breast it was 73.2%; in the assay on BT-549 breast, 77.8%; in the assay on MDA-MB-435 melanoma, 103%. The growth was 106% in the assay on SW-620 colon, 97.6% in the assay with MCF7 breast, 85.3% with HCC-2998 colon and 103% in the assay on KM12 colon.

As for `N[C@@H]1CCC[C@H]1NCCCCN1C(=O)c2cccc3cc([N+](=O)[O-])cc(c23)C1=O`, the growth in the assay on SR leukemia is 4.54% (active); in the assay on RPMI-8226 leukemia, 41.4%; in the assay on OVCAR-8 ovarian, 32.5%; in the assay with OVCAR-5 ovarian, 72.5%; in the assay on OVCAR-4 ovarian it was 36.6%; in the assay on SK-OV-3 ovarian, 34%. For the same compound, the growth was 64.7% in the assay on HS 578T breast; 73.4% in the assay with NCI/ADR-RES ovarian; 69.7% in the assay with BT-549 breast; 43.4% in the assay on MDA-MB-435 melanoma; 23.8% in the assay on SW-620 colon; 17.2% in the assay on MCF7 breast. Further, the values for the growth in the assay with HCT-116 colon, with HCC-2998 colon and in the assay on KM12 colon were 11.3%, 48% and 33.1%, respectively.

`O=C(Nc1ccccc1O)c1ccc(CNc2ccnc(C(F)(F)F)c2)cc1`: the growth with SR leukemia is 24.3%; in the assay on RPMI-8226 leukemia, 1.91% (active); with OVCAR-8 ovarian, 38.8%; in the assay on OVCAR-5 ovarian, 76.6%; with OVCAR-4 ovarian, 52.5%; with IGROV1 ovarian, 59.9%. The growth was 76.2% in the assay with OVCAR-3 ovarian; 50% in the assay with HS 578T breast; 18.4% in the assay on NCI/ADR-RES ovarian; 32.1% in the assay on T-47D breast; 47.4% with BT-549 breast; 45.3% in the assay with MDA-MB-435 melanoma. The growth is 50.1% in the assay with MCF7 breast, 42.2% with HCT-116 colon, 99.6% in the assay with HCC-2998 colon and 62.6% in the assay on KM12 colon.
